# In all, about 33,000 sequences were measured (“E-score (-0.5 to 0.5)”: median about -0.01, highest 2% from about 0.26 on). Many of the other results were omitted from the sample, so the highest values are more common in it than they were.
# Biological target: Ste12 (UniProt P13574)
# Experiment: PBM E-score (8-mer binding enrichment) (E-score (-0.5 to 0.5)); higher = stronger / more preferred TF binding
# Details: protein concentration: 200 nM; construct: GST-DNA-binding domain
# Procedure: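 Universal 'all 10-mer' protein binding microarrays (Agilent AMADID 015681) probed with GST-tagged S. cerevisiae TFs (full-length or DBD) made by in vitro transcription/translation (PURExpress), about 100-200 nM. Bound TF was detected with fluorescent anti-GST. Each ungapped 8-mer (which stands for itself and its reverse complement) is scored by the PBM enrichment score (E-score), a modified Wilcoxon-Mann-Whitney statistic from -0.5 to +0.5, computed with the Universal PBM Analysis Suite. Scale: above 0.35 generally sequence-specific binding.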
# Sequence of UniProt P13574 (P13574 whole entry): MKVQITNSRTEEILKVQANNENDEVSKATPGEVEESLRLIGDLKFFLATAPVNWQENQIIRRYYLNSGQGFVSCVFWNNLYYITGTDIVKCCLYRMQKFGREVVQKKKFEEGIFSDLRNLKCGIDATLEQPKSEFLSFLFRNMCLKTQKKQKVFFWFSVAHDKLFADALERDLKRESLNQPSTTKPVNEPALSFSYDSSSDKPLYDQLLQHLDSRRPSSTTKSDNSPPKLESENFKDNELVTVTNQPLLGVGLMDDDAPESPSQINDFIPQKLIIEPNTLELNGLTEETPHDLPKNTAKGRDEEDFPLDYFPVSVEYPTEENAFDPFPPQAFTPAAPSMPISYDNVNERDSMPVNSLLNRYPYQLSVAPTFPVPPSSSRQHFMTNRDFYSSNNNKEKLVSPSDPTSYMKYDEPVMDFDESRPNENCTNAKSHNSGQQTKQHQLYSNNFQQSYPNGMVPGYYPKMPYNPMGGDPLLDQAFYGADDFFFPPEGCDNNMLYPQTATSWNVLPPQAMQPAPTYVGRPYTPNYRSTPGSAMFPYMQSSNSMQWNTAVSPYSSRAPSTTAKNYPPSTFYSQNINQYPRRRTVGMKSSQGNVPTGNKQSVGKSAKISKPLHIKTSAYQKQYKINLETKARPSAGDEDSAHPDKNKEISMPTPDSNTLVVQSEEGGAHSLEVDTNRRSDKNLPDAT
row,Sequence,PBM E-score
1,TTGATAAA,0.277
2,AGCTTGAG,-0.164
3,GATTAATA,0.246
4,CTGACTAC,-0.129
5,CTGGGCAA,-0.0128
6,ACTTCCCT,-0.0919
7,AGTCCCAC,-0.133
8,CCTTTAAA,0.0788
9,AGCGATCG,0.00873
10,CGCCCCTA,0.214
11,GCGTTTAC,-0.0566
12,ATAATAAA,0.255
13,ACCCCTCC,0.229
14,CGAAGACG,-0.13
15,ATTTCGAA,0.253
16,ACATCCCT,-0.0649
17,GTTTAAAC,0.214
18,TACAACTA,0.268
19,TTCTGAAA,0.365
20,ACCAGTTC,0.0206
21,CTCGCACC,-0.103
22,ACATGCAT,0.0142

row,Sequence,PBM E-score
1,TAACGAAA,0.298
2,ACGCTCTC,-0.122
3,CTTGGTTA,0.052
4,AATGGGGT,-0.0055
5,AGTCTAAT,0.00604
6,CTCGTTTC,0.242
7,CACCATGA,0.0412
8,TCAGACGA,-0.0271
9,ACTGCGAT,-0.072
10,TCCACAAA,0.14
11,AATCAATG,0.0688
12,GTATGAAC,-0.018
13,GATTGAAA,0.243
14,AAGAAATC,-0.0981
15,AATGTTTG,0.0124
16,CGCCATAA,-0.108
17,AAAATATG,0.241
18,CGTTTAGC,-0.0383
19,GGATGAAC,-0.196
20,TAAATTTA,0.334
21,ATCTGAAA,0.364
22,CCTGGTAG,-0.00862

row,Sequence,PBM E-score
1,CATTTAAG,-0.0794
2,AAAACGCC,0.099
3,TCGATACA,0.19
4,ACAGAATA,0.0915
5,CGTCACCC,0.0725
6,CGGAAAAA,0.343
7,CTCACCAA,0.284
8,GGGGCTAA,-0.0575
9,GGCAATGA,-0.192
10,ATGAAAGA,0.184
11,GCAAACAA,0.146
12,GTTAAAAA,0.291
13,AGTTTCAT,0.428
14,ATAATTAT,0.195
15,ACGCCTAA,0.0463
16,CATGGGAA,-0.0149
17,TATTTAAA,0.379
18,GAACACTA,-0.13
19,CGCGCGTC,0.0795
20,ATGGACGG,-0.00997
21,CGATAAAA,0.171
22,CAGTTTCG,0.181

row,Sequence,PBM E-score
1,TTGCAAAA,0.242
2,AGAAGCAA,0.153
3,TACTTCCA,0.0198
4,AACGATCT,0.153
5,CGGTAACG,-0.141
6,CCGAAAAG,0.235
7,ACGGAAAA,0.177
8,CGTTTCTA,0.166
9,CACACCCG,0.0642
10,AATCTAGG,0.0839
11,ATTTTTTG,0.222
12,GTTGCGAA,0.093
13,GCGTCTCA,0.166
14,ACCTCCCC,0.161
15,AACATAAG,0.289
16,GTTATGAA,0.221
17,GCGCCGGA,-0.0097
18,ATTTAAAC,0.207
19,GCCTCTAC,-0.239
20,AACAACGC,0.111
21,AAAAGTAA,0.287
22,GGGGCGGA,0.404

# From the supplement of paper PMC3334620
